Compounds with a hit are over-represented: about 2.1% of the library has one in this group of screens.
TDP-43 yeast inh: inhibitors of TDP-43 toxicity in yeast; TDP-43 expressing yeast growth rescue, BacTiter-Glo, 24 h; Potency, µM (titrated, usually from 46.1 µM), for inactives: top-dose growth rescue (activation), actives largely listed as activators; AID 652104; 410,000 tested, 1.8% active; also: % of control where 0% means no effect; nearly all actives have a fitted effect of over 50% in size
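Yeast expressing TDP-43 (pregrown in raffinose, seeded at OD600=0.02 in galactose medium) exposed to compounds 24 hr at 30 deg C. Growth read by BacTiter-Glo luminescence; rescue of toxicity appears as increased signal.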
aSyn yeast inh: alpha-synuclein toxicity inhibition in yeast | Potency, µM (highest dose often 46.1 µM), without a hit: top-dose growth rescue (activation), most hits filed as activators | Yeast expressing alpha-synuclein, growth rescue, BacTiter-Glo, 24 h | 370,000 tested, 0.14% active | AID 652106; also: % of control where 0% means no effect; nearly all actives have a fitted effect of over 65% in size
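Screening used galactose-induced yeast with toxic alpha-synuclein levels, exposed to compound for 24 hr at 30 deg C. Cell growth, read with BacTiter-Glo luminescence, gave the measured signal.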
FUS suppressor: rescues growth of FUS-expressing yeast | 390,000 tested, 0.24% active | S. cerevisiae FUS-expressing, growth rescue, OD600, 24 h | Potency, µM (series often up to 76.6 µM), hits mostly activators | AID 1347120;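 also: plate controls were DMSO vehicle for no effect and reference control for full effect; nearly all actives have a fitted effect of over 55% in size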
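Steps: raffinose overnight preculture; dilution to OD 0.005 in 2% galactose minimal medium; compound addition (concentration series); 24hr at 30C, 99% humidity; absorbance read at 600 nm.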
Abeta yeast res: compounds reversing amyloid beta toxicity in yeast; yeast expressing A-beta42, growth rescue, OD600, 48 h; response scale: 0% DMSO, 100% iron-clioquinol control; Potency, µM (top dose mostly 46.1 µM), most hits filed as activators; 410,000 tested, 0.063% active; also: nearly all actives have a fitted effect of over 55% in size
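Yeast growth medium received pinned compounds, then yeast cells expressing toxic A-beta were added; plates incubated at 30 C for 48 hr. Growth read as absorbance at 600 nm, normalized to DMSO and equimolar FeCl3 plus clioquinol controls.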
Numbers without * were called inactive; i = inactive; u = inconclusive; x = no result given; [ ] = another dose, or the depositor's remark. Calls follow the shape of the dose curve; as a rule, active = well fitted curve in the direction sought with a large enough effect; inconclusive = small, poorly fitted or top-dose-only effect, or another doubt; inactive = no such curve, though single readings can be large; an effect the other way counts as inactive or inconclusive. Potency is read from the fitted curve at half-maximal effect.

SMILES | TDP-43 yeast inh | aSyn yeast inh | FUS suppressor | Abeta yeast res
N#CN=c1snc(-c2ccccc2)n1-c1ccc(Br)cc1 | x | -9.3% | x | x
CC(=O)c1cccc(NC(=O)C2Cc3c(-c4ccc(Cl)cc4)ccnc3O2)c1 (stereo not drawn) | u | u | 39.8µM* | i
O=C(c1cnn(C(=O)c2ccco2)c1)c1cc(F)ccc1O | 28.2µM* | -11.1% | i | i
CC(C)(C)OC(=O)NCc1ccccc1/C=C/S(=O)(=O)NCc1ccccc1 | x | x | i | x
Cc1ccccc1S(=O)(=O)NC(=O)C1(C)CCN1C(=O)c1ccccc1CCc1ccccc1 (stereo not drawn) | 35.5µM* | -9.5% | u | i
Cc1cccc(Cn2c(Cc3ccccc3)nc3ccccc32)c1 | u | -1.8% | i | i
O=C(c1cnccn1)N1CCc2c([nH]c3ccccc23)C1c1cccc(Cl)c1 (stereo not drawn) | 17.8µM* | u | u | i
COc1cccc(NC(C)C(=O)Nc2cc([N+](=O)[O-])ccc2Cl)c1 (stereo not drawn) | 11.2µM* | 9.6% | i | i
Cc1cccc(C)c1-n1nnnc1C1c2ccccc2C(=O)N1CCC(C)C (stereo not drawn) | 0.0% | 5.3% | i | i
C=CCNC(=O)N1CCN(Cc2nc3ccccc3c(=O)[nH]2)CC1 | x | x | i | x
Cc1ccccc1-c1ccc(CN2C(C)C(=O)N(Cc3cn(Cc4ccco4)nn3)CCS2(=O)=O)cc1 (stereo not drawn) | 35.5µM* | u | u | i
C/C(N)=C(/C#N)C(=O)CSc1nc2ccccc2c(=O)n1Cc1ccc(C)cc1 | 2.5%[9.22 µM] | 0.1% | i | i
CCOc1ccc(NC(=O)C2=C(C)C(=O)OC23CCC(C)CC3)cc1 (stereo not drawn) | 20µM* | 5.5% | i | u
O=C(COC(=O)/C=C/c1ccc(C(F)(F)F)cc1)NC1CC1 | 6.31µM* | 14.2% | i | i
COc1ccc(C(C)NC(=S)NCc2ccc(F)cc2)cc1 (stereo not drawn) | u | 0.3% | i | 11.2µM*
Cc1ccc(-c2nc(C)c(CCNC(=O)c3cccs3)s2)cc1 | 15.8µM* | -19.3% | i | i
COc1cc(S(=O)(=O)NCc2ccc3c(c2)OCO3)ccc1Cl | 12.6µM* | -9.9% | i | i
Cc1ccc(C(=O)Nc2cccc(NC(=O)c3ccc(C)o3)n2)o1 | 7.94µM* | -15.4% | i | i
COC(=O)c1ccc(OC(=O)CS(=O)c2ccccc2[N+](=O)[O-])cc1 (stereo not drawn) | 12.6µM* | 9.8% | i | i
C#CCSc1nncn1C(=O)/C=C/c1ccccc1 | -16.2% | 12.6µM* | i | i
CCn1cc(C(=O)N2CCN(c3ccc(OC)cc3)CC2)c2cc(OC)c(OC)cc2c1=O | 22.1% | 3.2% | i | i
Cc1cc(Br)c2nc(-c3ccccc3)c(Cc3cccc(Cl)c3)n2c1 | 11.2µM* | -6.6% | u | i
CCOc1ccc(NC(=O)CC2C(=O)N(c3cccc(C)c3)C(=O)N2CCC2=CCCCC2)cc1 (stereo not drawn) | -23.8% | x | 35.5µM* | i
CC(NC(=O)OC(C)(C)C)C(=O)Oc1cc2oc(=O)cc(-c3ccccc3)c2cc1Cl (stereo not drawn) | 4.47µM* | 16.7% | x | i
Nc1ccc(/C=C/c2ccnc3ccccc23)cc1[N+](=O)[O-] | x | -13.2% | x | x
SMILES | TDP-43 yeast inh | aSyn yeast inh | FUS suppressor | Abeta yeast res
COc1nc(Nc2cccc(C(F)(F)F)c2)nc(OC)n1 | 14.1µM* | -9.0% | i | i
CN(C(=O)C1Cc2c(-c3ccccc3Oc3ccccc3)ccnc2O1)c1ccccc1 (stereo not drawn) | u | -0.3% | u | i
CCCOc1cc(C)c(S(=O)(=O)NCc2cccs2)cc1C | 20µM* | 10µM* | i | i
CNc1ncc(C(=O)c2ccc(Cl)c(Cl)c2)s1 | u | -4.9% | i | i
CC1CCCCN1C(=O)CSc1c2c(nc3cc(Cl)ccc13)CCCC2 (stereo not drawn) | 2.8% | x | i | i
COc1cc(NS(=O)(=O)c2ccc(-c3cc(C)no3)cc2)cc(OC)c1 | u | x | i | i
Cc1oc(-c2ccccc2Cl)nc1Cn1c(SCc2cccc(F)c2)nc2cccnc21 | 17.8µM* | x | 35.5µM* | u
Cc1cccc2c(C(=O)N3CCN(C(=O)c4ccco4)CC3)cc(-c3cccc(Br)c3)nc12 | 28.2µM* | 10.9% | i | i
COc1ccc(C(=O)C2CCN(c3ncnc4sccc34)CC2)cc1 | x | x | i | x
Cc1cccc(N2C(=O)N(Cc3cc(=O)n4ccccc4n3)c3ccccc3S2(=O)=O)c1 | -3.6% | x | u | i
Cc1ccc(C(=O)NCC(=O)OCc2csc(-c3ccccc3)n2)cc1 | 14.7% | -4.4% | i | i
CC1(C)N=C(SCc2ccc(F)cc2)c2ccccc2N1 | 11.2µM* | x | i | i
